# BAZ2B block – inhibitors of human BAZ2B bromodomain. Q9UIF8. AlphaScreen BAZ2B-H3K14Ac peptide displacement. Potency, µM (series often up to 114 µM), usual class: inhibitors. 4.4% of 360,000 active; further: nearly all actives have a fitted effect of over 60% in size
#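 AlphaScreen luminescence quantifies BAZ2B engagement of H3K14Ac peptide; the protein and biotinylated peptide are both at 50 nM final, buffer PBS pH 7.4 with 0.01% Tween-20, all steps at room temperature.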
# G9a inh – G9a (human) methyltransferase inhibition | Q96KQ7 | G9a H3K9 monomethylation, AlphaScreen, 2 h | AID 504332 | Potency, µM (series often up to 102 µM), actives largely listed as inhibitors | 8.8% of 350,000 active; further: nearly all actives have a fitted effect of over 75% in size
#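 AlphaScreen read-out: biotin-H3K9 peptide (500 nM) methylation by 20 nM enzyme with 20 uM SAM, 2 h at room temperature after 15 min compound preincubation; anti-monomethyl H3K9 antibody plus donor/acceptor beads, 10 min dark.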
# PLK1 PBD block – inhibitors of human PLK1 polo-box domain binding | Plk1 PBD binding of FITC phosphopeptide, fluorescence polarization | Potency, µM, most hits filed as inhibitors | 2.8% of 360,000 active | AID 720504; further: series mostly up to about 57 µM; nearly all actives have a fitted effect of over 65% in size
# Target sequence (P53350 whole entry, looked up, the tested form may be a part): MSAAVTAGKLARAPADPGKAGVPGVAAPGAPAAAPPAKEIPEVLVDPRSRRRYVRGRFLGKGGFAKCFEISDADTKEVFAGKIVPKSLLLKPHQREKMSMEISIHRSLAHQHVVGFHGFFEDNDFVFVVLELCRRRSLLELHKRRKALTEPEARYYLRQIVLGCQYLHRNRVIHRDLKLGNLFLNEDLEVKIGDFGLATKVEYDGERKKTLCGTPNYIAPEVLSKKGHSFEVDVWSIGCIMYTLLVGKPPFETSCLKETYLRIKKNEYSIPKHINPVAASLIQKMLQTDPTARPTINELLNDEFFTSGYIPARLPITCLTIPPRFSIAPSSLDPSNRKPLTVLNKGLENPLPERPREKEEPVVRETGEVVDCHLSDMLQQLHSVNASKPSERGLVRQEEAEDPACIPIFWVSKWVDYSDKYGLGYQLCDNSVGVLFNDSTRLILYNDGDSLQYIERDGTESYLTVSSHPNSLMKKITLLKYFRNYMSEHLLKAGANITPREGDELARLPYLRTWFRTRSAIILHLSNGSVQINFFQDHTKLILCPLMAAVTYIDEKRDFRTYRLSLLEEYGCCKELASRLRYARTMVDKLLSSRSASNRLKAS
# Sfp PPTase inh – blocks B. subtilis Sfp PPTase activity. 3.5% of 310,000 active. Potency, µM, most hits filed as inhibitors. Q9F4F7. Biochemical Sfp PPTase activity, qHTS;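 further: the enzyme is Sfp with the accession as filed and its product quenches rhodamine fluorescence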
#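 Sfp 15 nM + cpd, 15 min RT; start w/ rhodamine-CoA 5 uM, BHQ-2-YbbR 12.5 uM (final); 50 mM Hepes pH 7.6, 10 mM MgCl2, 0.01% NP-40, 0.01% BSA; read 525/598 nm at 0 and 30 min.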
# HP1b binding inh – blocks HP1-beta chromodomain binding to methylated histone tails. P83916. AlphaScreen HP1-beta / biotin-H3K9me3 peptide binding. Potency, µM (top dose mostly 114 µM), hits mostly inhibitors. 0.56% of 390,000 active. AID 540317; further: nearly all actives have a fitted effect of over 70% in size
#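 AlphaScreen: HP1-beta (50 nM) preformed 30 min with biotin-H3(1-18)K9me3 peptide (50 nM) in PBS pH 7.4, 0.01% Tween-20. Compound added for 30 min at RT, then streptavidin donor/nickel chelate acceptor beads (10 ug/mL) for 30 min.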
# JMJD2A Tudor inh – inhibitors of human JMJD2A Tudor domain. O75164. AlphaScreen JMJD2A-Tudor / H3K4me3 peptide binding. Potency, µM (series often up to 114 µM), usual class: inhibitors. 4.4% of 390,000 active. AID 504339; further: nearly all actives have a fitted effect of over 50% in size
# Hits are given with their value; 0 = inactive; ? = inconclusive; - = not tested or not shown; [ ] = another dose, or the depositor's remark. Most compounds without a hit are left out; they make up all but 12% or so of the library. The call rests on the fitted dose curve; in most records, active means well fitted curve in the direction sought with a large enough effect; inconclusive means small, poorly fitted or top-dose-only effect, or another doubt; inactive means no such curve, though single readings can be large; an effect the other way counts as inactive or inconclusive.
SMILES,BAZ2B block,G9a inh,PLK1 PBD block,Sfp PPTase inh,HP1b binding inh,JMJD2A Tudor inh
CCOC(=O)C(N)CSC1CC(=O)N(c2ccc(OC)cc2)C1=O (stereo unspecified),0,45µM,0,0,0,0
O=C(c1ccccc1F)N1CCN(c2cnn(-c3cccc(Cl)c3)c(=O)c2Cl)CC1,0,0,27µM,0,0,0[11.4 µM]
CC(C)CC(=O)Nc1c(C(=O)N2CCN(c3ccccc3)CC2)oc2ccccc12,0,14.1µM,-,-,0,0
COc1ccc(/C=C/C(=O)NC(=S)NN2CCCCC2c2cccnc2)cc1OC (stereo unspecified),0,32µM,?,0,0,0
O=C(NCc1cccs1)c1ccc(S(=O)(=O)N2CCCCC2)cc1,0,0,13µM,0,0,?
COc1ccc2c(=O)cc(C(=O)O)oc2c1,0,56µM,0,0,0,0
COC(=O)NC(NC(=S)Nc1ccccc1OC)C(Cl)(Cl)Cl (stereo unspecified),0,16µM,0,0,0,0
O=c1c(-c2ccc(F)cc2)nc2cncnc2n1C1CC1,-,0[12.7 µM],-,0,-,-
Oc1ccc(C2Nc3cccc4cccc(c34)N2)c(O)c1,?,45µM,?,0,18µM,79µM
O=[N+]([O-])c1cccc(Nc2nc(Cl)nc(Cl)n2)c1,89µM,?,0,0,0,0
COc1ccc(NC(=O)C2CSC3c4ccccc4C(=O)N23)cc1 (stereo unspecified),?,28µM,0,0,0,0
NC(=O)C1CCN(c2nc(-c3cccs3)cs2)CC1,?,0[12.7 µM],-,-,0,0
O=C1CC(c2nc3ccccc3n2Cc2c(F)cccc2Cl)CN1c1cccc(C(F)(F)F)c1 (stereo unspecified),0,0,-,-,0,0
O=C(CSc1nnc(-c2ccc(OC(F)F)cc2)o1)NC(=O)NCc1ccco1,50µM,?,0,0,0,?
COc1ccc(C(=O)CSc2nnc(NC(=O)C3CC(=O)N(c4ccccc4C)C3)s2)cc1 (stereo unspecified),0,35µM,0,0,0,0
CC(C)CNc1ncnc2[nH]ncc12,-,-,0,-,0,0
COc1ccccc1-n1c(-c2cn(C)nc2C)n[nH]c1=S,0,7.08µM,0,56.2µM,0,22.4µM
COC(=O)c1ccc(S(=O)(=O)c2ccccc2)c(N)c1,0,0,0,0,0,0
C[C@H]1c2cccc(O)c2C(O)=C2C(=O)C3(O)C(O)=C(C(N)=O)C(=O)[C@@H](N(C)C)[C@@H]3[C@@H](O)[C@@H]21 (stereo partly specified),8.9µM,5µM,0,-,0,22µM
COc1ccc(CNC(=O)CSCc2nc(-c3ccccc3C)oc2C)cc1,0,0,-,-,0,0
COc1ccc(C2C=C3CN(C(=O)OC(C)(C)C)S(=O)(=O)C3CC2OC(=O)c2cccc(C)c2)cc1 (stereo unspecified),-,-,-,0,0,0
CCC(=O)N1c2ccccc2CC1C(=O)NCCCN1CCN(c2ccccc2)CC1 (stereo unspecified),?,0,-,-,0,0
COc1ccc(CCC(=O)N2CCCC(Nc3ccc(OC)cc3)C2)cc1 (stereo unspecified),?,39.8µM,0,0,0,0
CCOc1ccc(NC(=S)NC(=O)c2cncc(Br)c2)cc1,-,-,0,-,0,0
COc1ccc(OCc2nc3c4cc(OC)c(OC)cc4nc(=S)n3[nH]2)cc1,0,1µM,0,0,0,0
SMILES,BAZ2B block,G9a inh,PLK1 PBD block,Sfp PPTase inh,HP1b binding inh,JMJD2A Tudor inh
CC1(C)CC(=O)C(CC2=C(O)CC(C)(C)CC2=O)=C(O)C1,0,4.5µM,0,?,0,0
O=C(CCc1ccccc1)NC1CCCc2ccccc21 (stereo unspecified),0,0,0,0,0,0
O=C(O)c1ccccc1NC(=O)C1C2C=CC(C2)C1C(=O)O (stereo unspecified),0,?,0,20µM,0,0
CSc1ccc(S(=O)(=O)Nc2ccc(OCC(=O)N3CCOCC3)cc2)cc1,0,11.2µM,?,0,0,0
COC(=O)c1c(C)[nH]c(C=O)c1-c1ccccc1,0,0,0,0,0,0
CCc1ccc(C(=O)/C=C/c2cnn(C)c2C)s1,0,0,0,0,0,0
CCCNC(=O)OC[C@@H]1O[C@H](CCO/N=C\c2ccc(C(=O)N3[C@H](c4ccc(C)cc4)[C@@H](C)CC[C@H]3C(=O)OC)cc2)C=C[C@@H]1Oc1ccc(OC)cc1,-,-,-,0,-,-
CCOC(=O)c1c(NC(=O)Cc2cccs2)sc(C(=O)NC2CCCC2)c1C,0,0,0,0,0,0
O=c1c2[nH]cnc2n(-c2cccc(Br)c2)c(=O)n1Cc1ccccc1,0,0,0,0,0,0
Cc1ccc(OCCCCCN2CCOCC2)c(Cl)c1,-,-,0,-,50µM,22µM
OC(CNCc1ccccc1)Cn1ccc2ccccc21 (stereo unspecified),?,?,0,0,?,22µM
Cc1ccc(NC(=O)Nc2nnc(SCC(=O)Nc3ccc(F)cc3F)s2)cc1,0,?,-,-,0,0
CCCNC(=O)OC[C@H]1O[C@H](CCO/N=C/c2ccc(C(=O)N3[C@H](c4ccc(C)cc4)[C@@H](C)CC[C@H]3C(=O)OC)cc2)C=C[C@@H]1Oc1ccc(OC)cc1,0,71µM,-,0,-,-
COc1ccccc1C1CC(c2cccs2)=NN1C(=O)CCC(=O)O (stereo unspecified),0,0,0,0,0,0
Cc1c(C(=O)Nc2ccc(-c3nnc4n3CCCCC4)cc2)oc2c1ccc1ccccc12,0,50.1µM,0,?,0,?
CCCOc1ccc(N2C(=O)CC(NCCc3ccc(S(N)(=O)=O)cc3)C2=O)cc1 (stereo unspecified),0,35.5µM,0,0,0,0
CN(C)c1ccc(/C=C2\C(=N)N3N=C(CC(=O)N4CCCCC4)SC3=NC2=O)cc1,?,0,0,0,0,?
CN(C)S(=O)(=O)Nc1cccc(-c2cn3c(n2)SCC3)c1,0,0,?,0,0,0
O=C1N(Cc2cccnc2)C[C@@H]2C[C@@H](c3ccccc3C#Cc3ccccc3)N3CCC[C@@]123,0,50µM,0,0,0,0
O=C(Nc1nnc(-c2ccccn2)o1)c1cccc(Br)c1,?,0,0,0,0,?
CC(=O)Nc1ccc(NC(=O)CS(=O)(=O)c2cn(CC(=O)N3CCC(C)CC3)c3ccccc23)cc1,-,-,0,-,0,0
CSCCC(=O)N1CCCC(N2CCN(c3cccc(C(F)(F)F)c3)CC2)C1 (stereo unspecified),0,-,0,0,0,0
COc1ccc(C(=O)Nc2ccc(NC(=O)c3ccco3)cc2)cc1,0,0,0,0,0,0
CCOC(=O)CCC(=O)NNC(=O)c1ccc(NC(=O)c2ccccc2)cc1,0,-,30µM,0,0,?
COC(=O)c1ccccc1NC(=O)/C=C/c1cc(OC)c(OC)c(OC)c1,0,0[12.7 µM],0,0,0,0
Cc1cc(C)c2oc(C(=O)Nc3nc4ccc(Cl)cc4s3)cc(=O)c2c1,0,0,-,-,0,0
COc1cc(NC(C)CCCNC(C)C)c2ncccc2c1OC (stereo unspecified),-,-,0,-,?,0.89µM
Cc1cc(C)cc(NC(=S)NCc2cccn2C)c1,50µM,0,0,0,0,?
O=c1c(-c2ccccc2)c(O)c2cccc3c2n1CCC3,0,40µM,0,0,0,0

# Source: PubChem
